Where “and” joins values, the source holds several entries; their conditions need not be identical. Identical values can stand only once. Out of some 5,500 compounds screened, about 2,000 (36%) were called active. Inconclusive results (about 18%) are left out. Rule as the data show it: active = normalized growth mostly below about 0.91 (no sharp cut-off); inconclusive = no clear call, values can overlap the other calls; inactive = mostly above about 0.92. The list shows a part of the results.
Experiment: chemical genetic growth profiling, strain panel (AID 1159580);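 also: tested at 20 µM; growth read once vehicle control cultures reached saturation at 30 °C; 1 = growth at the plate median or of vehicle wells; lower values mean less growth of the strain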
Details: S. cerevisiae deletion strains, growth OD

Measured: normalized growth

CC(C)N1C(=O)c2ccccc2NS1(=O)=O
inactive: locus YAL013W, strain DEP1, active compounds read low 1 | locus YAL021C, strain ccr4, active compounds read low 0.947 | locus YAL026C, strain drs2, active compounds read low 0.976 | locus YAL030W, strain snc1, active compounds read low 0.963 | locus YBL061C, strain skt5, active compounds read low 0.973 | locus YBR009C, strain hhf1, active compounds read low 0.961 | locus YBR021W, strain FUR4, active compounds read low 0.966 | locus YBR023C, strain chs3, active compounds read low 0.983 | locus YBR171W, strain sec66, active compounds read low 0.968 | locus YBR229C, strain ROT2, active compounds read low 1 | locus YBR231C, strain swc5, active compounds read low 0.994 | locus YBR279W, strain paf1, active compounds read low 0.977 | locus YCL011C, strain gbp2, active compounds read low 0.962 | locus YCL016C, strain dcc1, active compounds read low 0.969 | locus YCL029C, strain bik1, active compounds read low 0.999 | locus YCL069W, strain vba3, active compounds read low 0.969 | locus YCR088W, strain abp1, active compounds read low 0.978 | locus YDL005C, strain med2, active compounds read low 0.973 | locus YDL035C, strain GPR1, active compounds read low 1.01 | locus YDL040C, strain nat1, active compounds read low 0.972 | locus YDL074C, strain BRE1, active compounds read low 1.02 | locus YDL101C, strain DUN1, active compounds read low 1.01 | locus YDL134C, strain PPH21, active compounds read low 0.998 | locus YDL185W, strain tfp1, active compounds read low 1 | locus YDL192W, strain arf1, active compounds read low 1.01 | locus YDR001C, strain nth1, active compounds read low 0.955 | locus YDR069C, strain doa4, active compounds read low 0.995 | locus YDR101C, strain arx1, active compounds read low 0.999 | locus YDR137W, strain rgp1, active compounds read low 0.971 | locus YDR150W, strain NUM1, active compounds read low 0.996 | locus YDR159W, strain sac3, active compounds read low 1.02 | locus YDR162C, strain NBP2, active compounds read low 1.02 | locus YDR195W, strain ref2 0.935 | locus YDR297W, strain sur2, active compounds read low 0.988 | locus YDR318W, strain mcm21, active compounds read low 1.01 | locus YDR334W, strain swr1, active compounds read low 0.957 | locus YDR335W, strain msn5, active compounds read low 0.978 | locus YDR388W, active compounds read low 0.998 | locus YDR392W, strain spt3, active compounds read low 1.02 | locus YDR502C, strain sam2, active compounds read low 1.01 | locus YEL003W, strain gim4, active compounds read low 0.973 | locus YEL037C, strain rad23, active compounds read low 0.976 | locus YEL061C, strain CIN8 (second series), active compounds read low 0.966 | locus YEL061C, strain CIN8, active compounds read low 0.992 | locus YER015W, strain faa2, active compounds read low 0.966 | locus YER016W, strain bim1, active compounds read low 0.965 | locus YER110C, active compounds read low 1 | locus YER111C, strain swi4, active compounds read low 0.979 | locus YER155C, strain BEM2 (second series), active compounds read low 1 | locus YER155C, strain BEM2, active compounds read low 0.994 | locus YER167W, strain BCK2, active compounds read low 1 | locus YFR010W, strain ubp6, active compounds read low 0.96 | locus YGL078C, strain dbp3, active compounds read low 0.993 | locus YGL086W, strain mad1, active compounds read low 0.996 | locus YGL167C, strain pmr1, active compounds read low 0.958 | locus YGL173C, strain kem1, active compounds read low 0.979 | locus YGL227W, strain vid30, active compounds read low 0.989 | locus YGL240W, strain doc1, active compounds read low 1 | locus YGL248W, strain PDE1, active compounds read low 1.01 | locus YGL253W, strain hxk2, active compounds read low 0.984 | locus YGR078C, strain PAC10, active compounds read low 0.995 | locus YGR135W, strain pre9, active compounds read low 1.01 | locus YGR229C, strain SMI1, active compounds read low 1.02 | locus YGR252W, strain gcn5, active compounds read low 1.01 | locus YHR013C, strain ard1, active compounds read low 0.95 | locus YHR027C, strain rpn1, active compounds read low 0.968 | locus YHR030C, strain SLT2, active compounds read low 0.972 and 0.994 | locus YHR079C, strain IRE1 (second series), active compounds read low 1 | locus YHR079C, strain IRE1, active compounds read low 0.982 | locus YHR094C, strain hxt1, active compounds read low 0.996 | locus YHR129C, strain ARP1, active compounds read low 0.996 | locus YHR142W, strain chs7, active compounds read low 0.962 | locus YHR200W, strain rpn10, active compounds read low 0.995 | locus YIL066C, strain RNR3, active compounds read low 1.03 | locus YIL073C, strain SPO22, active compounds read low 1.07 | locus YIL125W, strain kgd1, active compounds read low 1.01 | locus YIR030C, strain dcg1, active compounds read low 0.997 | locus YJL092W, strain hpr5, active compounds read low 0.971 | locus YJL095W, strain BCK1 (second series), active compounds read low 0.969 | locus YJL095W, strain BCK1, active compounds read low 1.01 and 0.986 | locus YJL115W, strain asf1, active compounds read low 0.956 | locus YJL129C, strain trk1, active compounds read low 0.961 | locus YJL134W, strain LCB3, active compounds read low 1 | locus YJL154C, strain vps35, active compounds read low 0.963 | locus YJL164C, strain tpk1, active compounds read low 0.988 | locus YJL166W, strain qcr8, active compounds read low 0.987 | locus YJL168C, strain set2, active compounds read low 1 | locus YJL187C, strain SWE1 (second series), active compounds read low 0.997 | locus YJR043C, strain POL32, active compounds read low 1 | locus YJR066W, strain TOR1, active compounds read low 0.962 | locus YJR075W, strain HOC1, active compounds read low 1.02
